# In all, about 5,500 compounds went through this assay and about 2,000 (36%) were called active. Another 18% or so got no clear call; they are omitted. The list shows a part of the results. Unmarked numbers belong to inactive results. Rule as the data show it: active = normalized growth mostly below about 0.91 (no sharp cut-off); inconclusive = no clear call, values can overlap the other calls; inactive = mostly above about 0.92.
# Assay: chemical genetic growth profiling, strain panel (AID 1159580);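 also: tested at 20 µM; growth read once vehicle control cultures reached saturation at 30 °C; 1 = growth at the plate median or of vehicle wells; lower values mean less growth of the strain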
# Conditions: S. cerevisiae deletion strains, growth OD
smiles,measurement,setting,value
CC(=O)O[C@@H]1CC2C(C)(C)[C@@H](O)CC[C@]2(C)C2CC[C@@]3(C)[C@H](c4ccoc4)OC(=O)[C@H]4O[C@]43[C@@]21C (stereo partly specified),normalized growth,"locus YAL021C, strain ccr4, hits give low values",1.02
same,normalized growth,"locus YAL026C, strain drs2, hits give low values",0.989
same,normalized growth,"locus YAL030W, strain snc1, hits give low values",0.996
same,normalized growth,"locus YBL061C, strain skt5, hits give low values",0.984
same,normalized growth,"locus YBR009C, strain hhf1, hits give low values",1
same,normalized growth,"locus YBR021W, strain FUR4, hits give low values",0.823 (active)
same,normalized growth,"locus YBR023C, strain chs3, hits give low values",0.991
same,normalized growth,"locus YBR171W, strain sec66, hits give low values",0.993
same,normalized growth,"locus YBR229C, strain ROT2, hits give low values",1.01
same,normalized growth,"locus YBR231C, strain swc5, hits give low values",0.995
same,normalized growth,"locus YBR279W, strain paf1, hits give low values",0.998
same,normalized growth,"locus YCL011C, strain gbp2, hits give low values",0.985
same,normalized growth,"locus YCL016C, strain dcc1, hits give low values",0.995
same,normalized growth,"locus YCL029C, strain bik1, hits give low values",0.997
same,normalized growth,"locus YCL061C, strain MRC1, hits give low values",0.994
same,normalized growth,"locus YCL069W, strain vba3, hits give low values",0.988
same,normalized growth,"locus YCR088W, strain abp1, hits give low values",0.988
same,normalized growth,"locus YDL005C, strain med2, hits give low values",0.988
same,normalized growth,"locus YDL035C, strain GPR1, hits give low values",0.967
same,normalized growth,"locus YDL040C, strain nat1, hits give low values",0.986
same,normalized growth,"locus YDL074C, strain BRE1, hits give low values",0.947
same,normalized growth,"locus YDL101C, strain DUN1, hits give low values",1.02
same,normalized growth,"locus YDL134C, strain PPH21, hits give low values",1
same,normalized growth,"locus YDL185W, strain tfp1, hits give low values",1
same,normalized growth,"locus YDL192W, strain arf1, hits give low values",0.964
same,normalized growth,"locus YDR001C, strain nth1, hits give low values",0.996
same,normalized growth,"locus YDR069C, strain doa4, hits give low values",1.01
same,normalized growth,"locus YDR101C, strain arx1, hits give low values",0.973
same,normalized growth,"locus YDR137W, strain rgp1, hits give low values",0.986
same,normalized growth,"locus YDR159W, strain sac3, hits give low values",0.964
same,normalized growth,"locus YDR162C, strain NBP2, hits give low values",0.987
same,normalized growth,"locus YDR195W, strain ref2",0.981
same,normalized growth,"locus YDR297W, strain sur2, hits give low values",1.01
same,normalized growth,"locus YDR318W, strain mcm21, hits give low values",0.99
same,normalized growth,"locus YDR334W, strain swr1, hits give low values",1.01
same,normalized growth,"locus YDR335W, strain msn5, hits give low values",0.995
same,normalized growth,"locus YDR388W, hits give low values",1.02
same,normalized growth,"locus YDR392W, strain spt3, hits give low values",0.968
same,normalized growth,"locus YDR502C, strain sam2, hits give low values",1
same,normalized growth,"locus YEL003W, strain gim4, hits give low values",0.987
same,normalized growth,"locus YEL037C, strain rad23, hits give low values",0.995
same,normalized growth,"locus YEL061C, strain CIN8 (second series), hits give low values",0.992
same,normalized growth,"locus YEL061C, strain CIN8, hits give low values",1
same,normalized growth,"locus YER015W, strain faa2, hits give low values",0.996
same,normalized growth,"locus YER016W, strain bim1, hits give low values",0.989
same,normalized growth,"locus YER110C, hits give low values",1.02
same,normalized growth,"locus YER111C, strain swi4, hits give low values",0.98
same,normalized growth,"locus YER155C, strain BEM2 (second series), hits give low values",1.01
same,normalized growth,"locus YER155C, strain BEM2, hits give low values",1.02
same,normalized growth,"locus YER167W, strain BCK2, hits give low values",0.996
same,normalized growth,"locus YFR010W, strain ubp6, hits give low values",0.993
same,normalized growth,"locus YGL078C, strain dbp3, hits give low values",1.02
same,normalized growth,"locus YGL086W, strain mad1, hits give low values",0.998
same,normalized growth,"locus YGL167C, strain pmr1, hits give low values",0.998
same,normalized growth,"locus YGL173C, strain kem1, hits give low values",0.998
same,normalized growth,"locus YGL227W, strain vid30, hits give low values",0.989
same,normalized growth,"locus YGL240W, strain doc1, hits give low values",0.966
same,normalized growth,"locus YGL248W, strain PDE1, hits give low values",1.01
same,normalized growth,"locus YGL253W, strain hxk2, hits give low values",0.95
same,normalized growth,"locus YGR135W, strain pre9, hits give low values",1.04
same,normalized growth,"locus YGR252W, strain gcn5, hits give low values",0.975
same,normalized growth,"locus YHR013C, strain ard1, hits give low values",0.988
same,normalized growth,"locus YHR027C, strain rpn1, hits give low values",0.983
same,normalized growth,"locus YHR030C, strain SLT2, hits give low values",1.01
same,normalized growth,"locus YHR079C, strain IRE1 (second series), hits give low values",1.01
same,normalized growth,"locus YHR079C, strain IRE1, hits give low values",1.02
same,normalized growth,"locus YHR094C, strain hxt1, hits give low values",1.01
same,normalized growth,"locus YHR129C, strain ARP1, hits give low values",1.01
same,normalized growth,"locus YHR142W, strain chs7, hits give low values",0.992
same,normalized growth,"locus YHR200W, strain rpn10, hits give low values",1.01
same,normalized growth,"locus YIL066C, strain RNR3, hits give low values",0.967
same,normalized growth,"locus YIL073C, strain SPO22, hits give low values",1.03
same,normalized growth,"locus YIL125W, strain kgd1, hits give low values",1.01
same,normalized growth,"locus YIR030C, strain dcg1, hits give low values",1
same,normalized growth,"locus YJL092W, strain hpr5, hits give low values",0.995
same,normalized growth,"locus YJL095W, strain BCK1 (second series), hits give low values",1.01
same,normalized growth,"locus YJL095W, strain BCK1, hits give low values",1.01
same,normalized growth,"locus YJL115W, strain asf1, hits give low values",0.997
same,normalized growth,"locus YJL129C, strain trk1, hits give low values",0.976
same,normalized growth,"locus YJL134W, strain LCB3, hits give low values",1.01
same,normalized growth,"locus YJL154C, strain vps35, hits give low values",0.994
same,normalized growth,"locus YJL164C, strain tpk1, hits give low values",1
same,normalized growth,"locus YJL166W, strain qcr8, hits give low values",0.988
same,normalized growth,"locus YJL168C, strain set2, hits give low values",1.01
same,normalized growth,"locus YJL187C, strain SWE1 (second series), hits give low values",1.02
same,normalized growth,"locus YJL187C, strain SWE1, hits give low values",0.991
